According to PubChem BioAssay:

Assay: blood-stage malaria parasite viability loss – strain 3D7, DAPI fluorescence, 100 nL, primary screen (AID 1184);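 further: parasites grown inside human red blood cells in medium with human serum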
Settings: P. falciparum 3D7 growth, 3 d, higher = more signal

Compound | z-score
COC(=O)[C@@]1(Cc2ccc(OC)cc2)[C@H]2c3cc(C(=O)N(C)C)n(CCF)c3C[C@H]2CN1C(=O)c1ccccc1 | -1.65
C[N+](C)(C)CCCCCCNC(=O)[C@@H]1C[C@@H]2C(=O)NCC(=O)N2[C@@H]1c1ccc(O)cc1 | 0.627
COCC(=C=CC[C@@H](O)c1ccccc1OCCO)C[C@@H](O)COCc1ccccc1 | -2.84
CC(C)=CCCC(C)=CC(O)C1C=CC2C(=O)N(c3ccccc3)C(=O)C2N1Nc1ccc([N+](=O)[O-])cc1 (stereo not given) | -0.0908
COC(=O)[C@@]1(Cc2ccccc2)[C@H]2c3cc(C(=O)N(C)C)n(Cc4ccccn4)c3C[C@H]2CN1C(=O)c1ccccc1 | -0.847
COCCOC(=O)N1C(=O)[C@@]2(c3cc(C#CC4(O)CCCCCC4)ccc31)[C@H](C(=O)N1CCc3cc(OC)c(OC)cc3C1)[C@H]1C(=O)O[C@H](c3ccccc3)[C@H](c3ccccc3)N1[C@@H]2c1ccccc1OCCO | -1.99
C=CCN1C(=O)[C@@]2(O[C@@H](CCn3cc([C@H](O)c4ccccc4)nn3)[C@H]([Si](C)(C)c3ccc(OC)cc3)[C@H]2C)c2cc(NC(=O)c3ccc(OC)cc3)ccc21 | -2.7
C#CCNS(=O)(=O)N(C)C | -0.265
O=C(O)[C@@]1(Cc2ccccc2)COC(c2ccc(OCCCO)cc2)=N1 | -0.0272
COc1ccc([Si](C)(C)[C@@H]2[C@@H](CCO)O[C@]3(C(=O)N(Cc4ccccc4)c4ccc(N5CCCCC5=O)cc43)[C@H]2C)cc1 | -2.89
CC1CC/C=C\[C@H]2OC34C=CCN(Cc5ccccc5)C(=O)[C@H]3N(CCO)C(=O)[C@@H]4C2C(=O)O1 (stereo not given in full) | -1.56
C=C(COC)C(=O)CC[C@H](OC(=O)c1ccccc1-c1ccccc1C(=O)O)c1ccc(CO)o1 | 0.399
C=CC[C@@]1(C(=O)NCCN2CCOCC2)N=C(c2ccc(OCCCO)cc2)O[C@@H]1c1ccccc1 | -0.825
CC(C)(C)OC(=O)CC[C@@]1(C(=O)N2CCCCC2)N=C(c2ccc(OCCCO)cc2)O[C@@H]1c1ccccc1CN=[N+]=[N-] | -2.24
C=CCOC(=O)[C@H]1[C@@H]2C(=O)O[C@@H](c3ccccc3)[C@@H](c3ccccc3)N2[C@@H](c2ccc(OCCOC(=O)[C@H]3C[C@H]4C(=O)N[C@@H](CCCCN(C)C)C(=O)N4[C@H]3c3ccc(O)cc3)cc2)[C@]12C(=O)Nc1ccccc12 | -0.216
COc1cc(C(O)C2C=CC3C(=O)N(C)C(=O)C3N2NC(=O)OC(C)(C)C)cc(OC)c1OC (stereo not given) | -0.361
CC(=O)NCCCC[C@@H]1NC(=O)[C@H]2C[C@@H](C(=O)NCCCCCN)[C@@H](c3cccc(OCCO)c3)N2C1=O | 0.184
CC(C)C[C@@H]1NC(=O)[C@@]23C(=O)N[C@@H](Cc4ccccc4)C2[C@H](C)[C@@]2(C)O[C@H]2C3/C=C/C/C=C\CNC(=O)[C@@H]2CCCN2C1=O (stereo not given in full) | 0.817
CC1C=C(CCCO)C=C(C(=O)OCCS(C)(=O)=O)C(C(=O)OCCS(C)(=O)=O)=CN1Cc1cccc(OC(F)(F)F)c1 (stereo not given) | -2.67
CCOC(=O)C1=CC[C@@H](c2ccccc2)N(S(=O)(=O)c2ccc(C)cc2)[C@H]1C=C(C)C | -2.17
CC1CC/C=C\[C@H]2OC34C=CCN(c5ccc(Cl)cc5)C(=O)[C@H]3N(C(CO)C(C)C)C(=O)[C@]4(C)C2C(=O)O1 (stereo not given in full) | -0.0809
COC(=O)[C@@]1(Cc2ccc(OC)cc2)[C@H]2c3cc(C(=O)N(C)C)n(Cc4cc(C)n(C)n4)c3C[C@H]2CN1C(=O)c1ccccc1 | -1.63
COC(=O)[C@@]1(Cc2ccccc2)[C@H]2c3cc(C(=O)N(C)C)n(Cc4ccc(O)c(OC)c4)c3C[C@H]2CN1C(=O)c1ccccc1 | -1.55
COc1ccc(C#Cc2ccc3c(c2)[C@]2(C(=O)N3)[C@H](c3ccc(OCCO)cc3)N3[C@H](c4ccccc4)[C@H](c4ccccc4)OC(=O)[C@H]3[C@@H]2C(=O)N2CCN(c3ncccn3)CC2)cc1 | -1.31
O=C1CSC(c2cccc([N+](=O)[O-])c2)N1c1ccccc1 (stereo not given) | 0.464
